# AGP1-GFP MLPCN: alters AGP1-GFP fluorescence in TOR pathway yeast screen | AID 2066 | actives 0.02% (n = 320,000) | S. cerevisiae AGP1-GFP multiplex flow cytometry, 3 h; GFP as percent of DMSO wells | GFP response vs DMSO, % at 10 µM;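 active = GFP response relative to DMSO above a set limit, near screen average plus 3 SD, cut at about 150% in these data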;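 also: median GFP channel fluorescence of the gated AGP1 strain per well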
# LAP4 TOR yeast: alters LAP4-GFP fluorescence in TOR pathway yeast screen; S. cerevisiae LAP4-GFP multiplex, flow cytometry GFP, 3 h; median GFP as percent of DMSO wells; GFP response vs DMSO, % at 10 µM; actives 0.34% (n = 320,000);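 active = GFP response vs DMSO above a set limit, about the screen mean plus 3 SD, cut at about 150% in these data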
# CIT2-GFP yeast: alters CIT2-GFP fluorescence in TOR pathway yeast screen; S. cerevisiae CIT2-GFP strain, flow cytometry, 3 h; 100 means same as DMSO wells; actives 0.065% (n = 320,000); AID 2029; GFP response vs DMSO, % at 10 µM;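 active = GFP response relative to DMSO above a set limit, near the screen mean plus 3 SD, cut at about 150% in these data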;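 also: ratio of well median GFP fluorescence to mean of DMSO wells on the plate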
# RPL19A TOR yeast: alters RPL19A-GFP fluorescence in TOR pathway yeast screen. percent response vs DMSO, % at 10 µM. actives 0.3% (n = 330,000). S. cerevisiae RPL19A-GFP strain, flow cytometry, 3 h; hits give low values;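 active = percent response vs DMSO below 50%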;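 also: median channel GFP fluorescence of the barcoded RPL19A-GFP strain; ratio of sample median GFP to plate DMSO average so 100% = DMSO; lower means less RPL19A-GFP as with rapamycin TOR inhibition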
# MEP2 TOR yeast: yeast TOR pathway MEP2-GFP modulation | AID 2016 | S. cerevisiae MEP2-GFP strain, flow cytometry GFP, 3 h; 100% = DMSO control level | GFP response vs DMSO, % at 10 µM | actives 0.51% (n = 330,000);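 active = GFP response versus DMSO above a set limit, roughly screen mean plus 3 SD, cut at about 180% in these data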;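 also: median GFP fluorescence of the barcode-gated MEP2-GFP cells per well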
# LAP4 cherry2: reconfirmed LAP4-GFP TOR pathway modulator in yeast. shares compounds with LAP4 TOR yeast. GFP response vs DMSO, % at 10 µM. S. cerevisiae LAP4-GFP strain, flow cytometry GFP, 3 h. AID 2621. actives 20% (n = 590);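 active = GFP signal as percent of the solvent control above about 150%, meaning raised reporter expression, limit read from the data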;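 also: ratio of well median GFP fluorescence to plate DMSO mean so 100% = DMSO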
# MEP2 cherry2: second confirmation of modulators of TOR reporter MEP2-GFP in yeast; AID 2622; GFP response vs DMSO, % at 10 µM; actives 10% (n = 590); S. cerevisiae MEP2-GFP strain, flow cytometry GFP, 3 h; shares compounds with LAP4 TOR yeast;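 active = GFP signal above 150% of the solvent control wells, that is a rise of more than half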;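 also: median channel GFP fluorescence of all gated yeast cells per well; ratio of median GFP to plate DMSO average so 100% = DMSO level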
# RPL19A-GFP pick2: reconfirmed modulator of RPL19A-GFP TOR reporter in yeast; AID 2623; GFP response vs DMSO, % at 10 µM; S. cerevisiae RPL19A-GFP strain, flow cytometry GFP, 3 h; hits give low values; 100% means same as DMSO wells; shares compounds with LAP4 TOR yeast; actives 3% (n = 590);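 active = under 65% GFP response relative to DMSO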;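 also: median GFP channel fluorescence per well over the all cells gate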
# CIT2-GFP pick2: second confirmation of modulators of TOR reporter CIT2-GFP in yeast; shares compounds with LAP4 TOR yeast; S. cerevisiae CIT2-GFP strain, flow cytometry GFP, 3 h; DMSO control wells read 100%; GFP response vs DMSO, % at 10 µM; actives 8% (n = 590);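 active = GFP response vs DMSO above about 150%, limit read from the data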;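 also: median green fluorescence per well over all gated yeast cells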
# AGP1-GFP pick2: second confirmation of modulators of TOR reporter AGP1-GFP in yeast | percent response vs DMSO, % at 10 µM | AID 2643 | shares compounds with LAP4 TOR yeast | S. cerevisiae AGP1-GFP strain, flow cytometry GFP, 3 h | 590 tested, under 10 active;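 active = over 150 percent of DMSO response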;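 also: median GFP channel fluorescence over all cells without mother daughter split; sample median GFP divided by mean DMSO control so 100% equals DMSO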
# s288c autofluor: counter-screen for compound autofluorescence in yeast s288c cells. shares compounds with LAP4 TOR yeast. S. cerevisiae s288c, 520 nm autofluorescence, flow cytometry, 3 h; hits give high values; zero means same as solvent-only cells. 610 tested, under 10 active. fluorescence change (kMESF span) at 33 µM. AID 2757;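 active = fluorescence span over the dose series, or activity score, above about 33, limit read from the data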
# s288c autofl DR: yeast s288c autofluorescence artifact in dose response; S. cerevisiae s288c parental, compound autofluorescence, flow cytometry, 3 h; 110 tested, under 10 active; fluorescence change (span) at 33 µM; shares compounds with LAP4 TOR yeast;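 active = fluorescence change span, or the activity score built from it, above 25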
# TORC1 bypass: stops wildtype yeast growth while TORC1 bypass cells still grow. 120 tested, under 10 active. growth rating (0-3) at 30 µM. shares compounds with LAP4 TOR yeast. S. cerevisiae BY4741 spot growth rating, 48-72 h; hits give low values;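 active = growth rating at most 1 for wild type yeast while the TORC1 bypass strain still grows fully, rated 3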
# * hit, by the source's call; . = not tested or not shown. Rows were chosen to be rich in hits. Some 0.93% of all compounds tested hit in one or more screens of this group.
SMILES,AGP1-GFP MLPCN,LAP4 TOR yeast,CIT2-GFP yeast,RPL19A TOR yeast,MEP2 TOR yeast,LAP4 cherry2,MEP2 cherry2,RPL19A-GFP pick2,CIT2-GFP pick2,AGP1-GFP pick2,s288c autofluor,others
O=C(NC(=S)NNC(=O)c1cnccn1)c1ccc(F)cc1,80,232*,91,102,109,.,.,.,.,.,0.61,s288c autofl DR=0.49;TORC1 bypass=3
O=C(O)c1ccc(Oc2c(C(F)(F)F)oc3cc(O)ccc3c2=O)cc1,57,92,90,56,164,104,103,97,99,98,.,
O=C(/C=C/c1ccc(F)cc1)NC(=S)Nc1ccccc1,91,92,92,101,109,.,.,.,.,.,.,
COc1ccc([N+](=O)[O-])c(S(=O)(=O)c2ccccc2)n1,108,218*,84,73,85,.,.,.,.,.,0.81,s288c autofl DR=0.21;TORC1 bypass=3
COc1ccc(CNC(=O)C2CCN(S(=O)(=O)c3cccc4nonc34)CC2)cc1,103,107,100,104,105,.,.,.,.,.,.,
CN1C(=O)N(CC(=O)N2CCN(S(=O)(=O)c3ccc(Cl)s3)CC2)C(=O)C12CCCCC2,102,106,99,101,103,.,.,.,.,.,.,
O=C(CCc1ccccc1)NNC(=S)NC(=O)c1ccccc1,95,243*,97,108,121,.,.,.,.,.,0.81,s288c autofl DR=0.78;TORC1 bypass=3
O=C(CC(=O)c1ccccc1)Nc1ccc(Cl)cc1,106,127,103,114,122,100,103,103,92,98,.,
CCOc1ccc(C(=O)NCc2ccco2)cc1OC,100,93,101,105,105,.,.,.,.,.,.,
Cc1ccc(C(=O)NNC(=S)NC(=O)c2ccco2)cc1,107,237*,78,92,120,.,.,.,.,.,1.9,
O=C(OCC(=O)N1CCN(C(=O)c2ccco2)CC1)c1cc(-c2cccc(Br)c2)nc2ccccc12,126,162*,121,66,125,.,.,.,.,.,0.1,s288c autofl DR=0.08;TORC1 bypass=3
S=C(NCCc1ccc(Cl)cc1)NCc1ccccc1,95,100,97,115,103,.,.,.,.,.,.,
COc1ccc(/C=C/C(=O)NC(=S)NNC(=O)c2cccnc2)cc1,107,101,111,103,104,.,.,.,.,.,.,
CCCCC(=O)NC(=S)Nc1nnn(CCC)n1,94,100,90,95,100,.,.,.,.,.,.,
O=C(Nc1ccccc1N1CCOCC1)c1ccc(N2CCOCC2)c([N+](=O)[O-])c1,102,103,102,98,101,.,.,.,.,.,.,
CCOc1ccc(NC(=O)c2ccc3c(c2)OCCO3)cc1S(=O)(=O)N(CC)CC,97,93,103,99,93,.,.,.,.,.,.,
COc1ccc(N=c2oc3cc(O)ccc3cc2C(=O)NCC2CCCO2)cc1 (centres undefined),106,101,107,102,101,.,.,.,.,.,.,
COC(=O)c1cc(NC(=O)C2CC(=O)NC(=NCc3ccc(OC)cc3)S2)cc(C(=O)OC)c1 (centres undefined),104,110,102,104,106,.,.,.,.,.,.,
COc1ccc([N+](=O)[O-])c(S(=O)(=O)c2ccc(Cl)cc2)n1,108,102,100,100,108,.,.,.,.,.,0.72,s288c autofl DR=0.63;TORC1 bypass=3
O=C(Nc1nc2ccc(F)cc2s1)c1ccccn1,102,178*,106,90,103,.,.,.,.,.,0.82,
CNc1nc(N)cc(Nc2ccccc2F)n1,.,.,.,.,.,.,.,.,.,.,.,TORC1 bypass=3
Cc1cc(C)cc(NC(=O)COC(=O)COc2cccc3c2OC(C)(C)C3)c1,115,114,102,101,105,.,.,.,.,.,.,
Cc1ccc(C(=O)Oc2oc(-c3ccco3)nc2C=Nc2ccc(Cl)cc2)cc1,75,223*,93,100,96,.,.,.,.,.,0.2,
CCn1nnc(NC(=O)C(C)Oc2ccc(Cl)cc2Cl)n1 (centres undefined),106,108,105,99,102,.,.,.,.,.,.,
C=CCN1C(=O)/C(=C/c2ccc(-c3ccc(F)cc3)o2)SC1=S,83,163*,96,102,99,169*,131,99,111,102,1.2,
SMILES,AGP1-GFP MLPCN,LAP4 TOR yeast,CIT2-GFP yeast,RPL19A TOR yeast,MEP2 TOR yeast,LAP4 cherry2,MEP2 cherry2,RPL19A-GFP pick2,CIT2-GFP pick2,AGP1-GFP pick2,s288c autofluor,others
COc1ccc2c(c1OC)C(=O)N1C2SC(C)(C)[C@H]1C(=O)NC(C)C (some centres undefined),101,96,109,106,104,.,.,.,.,.,.,
COc1cc(/C=C2\C(=O)ON=C2c2ccc(Cl)cc2)ccc1O,87,224*,89,85,98,.,.,.,.,.,0.5,
c1ccc(-c2csc(Nc3cccnc3)n2)nc1,94,114,95,94,104,99,105,102,102,99,0,
CCOC(=S)SCC(=O)Nc1ncc(C)s1,93,105,108,91,95,.,.,.,.,.,.,
CC(C)(C)C1C/C(=C/c2ccccn2)C(=O)/C(=C/c2ccccn2)C1 (centres undefined),80,162*,84,99,97,181*,98,104,106,96,0,
O=C(OCC(=O)N1CCN(C(=O)c2ccco2)CC1)c1cc(-c2ccccc2)nc2ccccc12,137,163*,120,70,203*,144,215*,77,129,128,0.1,
